Calls of active or inactive are those of the source. Unless noted, no rule for the calls is given here.
Tests used:
[1] = HepG2 liver cancer cell viability effects, profiling panel, resazurin fluorescence, 24 h, PK04 Diversity Set (AID 1172); conditions: higher = more signal; also: test concentration not given here
[2] = basal S. cerevisiae growth modulation, no modifier, primary screen, OD600, strain BY4716, 24 h, basal condition (AID 1173); conditions: OD600, 24 h, higher = more signal, called active from +8 up or from −8 down
[3] = MM1S myeloma cell viability, profiling panel, resazurin fluorescence, basal, 24 h, PK04 Diversity Set (AID 1174); conditions: higher = more signal, called active from +8 up or from −8 down;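 also: MM1S multiple myeloma cell line; test concentration not given here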
[4] = molecular target: Dihydroorotate dehydrogenase (quinone), mitochondrial (Plasmodium falciparum (isolate 3D7)) (UniProt Q08210); assay: PfDHODH enzyme inhibitors, primary screen, biochemical, C-terminal His tag, absorbance 600 nm (AID 1175); conditions: DCIP absorbance 600 nm, higher = more signal, called active from +8 up or from −8 down;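 also: recombinant parasite enzyme with a five histidine tag at its C terminus; test concentration not given here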
Sequence of Dihydroorotate dehydrogenase (quinone), mitochondrial (Plasmodium falciparum (isolate 3D7)) (Q08210 whole entry, looked up): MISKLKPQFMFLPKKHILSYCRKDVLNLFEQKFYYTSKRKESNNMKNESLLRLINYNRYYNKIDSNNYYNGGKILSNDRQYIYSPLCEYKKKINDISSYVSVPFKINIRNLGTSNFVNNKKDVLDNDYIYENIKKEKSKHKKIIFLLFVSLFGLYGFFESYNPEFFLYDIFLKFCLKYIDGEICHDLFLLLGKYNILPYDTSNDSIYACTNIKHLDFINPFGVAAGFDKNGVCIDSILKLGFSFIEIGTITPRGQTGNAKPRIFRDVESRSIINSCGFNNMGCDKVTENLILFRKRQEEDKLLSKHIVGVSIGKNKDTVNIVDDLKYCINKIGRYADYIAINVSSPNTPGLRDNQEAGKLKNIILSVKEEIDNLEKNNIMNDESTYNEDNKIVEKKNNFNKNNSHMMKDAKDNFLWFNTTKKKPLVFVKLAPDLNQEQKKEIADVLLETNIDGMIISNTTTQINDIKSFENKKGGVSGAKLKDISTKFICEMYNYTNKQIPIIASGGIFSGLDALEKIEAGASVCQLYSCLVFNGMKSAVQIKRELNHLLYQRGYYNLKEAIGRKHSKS

[5] = P. aeruginosa biofilm formation inhibitors, primary screen, strain PAO1, LB-PBS medium, absorbance 600 nm (AID 1176); also: test concentration not given here; conditions: P. aeruginosa PAO1 growth/biofilm, A600, 12 h; higher = more signal
[6] = S. cerevisiae RM11-1a growth modifiers, primary screen, strain RM11-1a, OD600, basal, 24 h (AID 1177); conditions: OD600, 24 h, higher = more signal, called active from +8 up or from −8 down;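 also: cultures grown under basal conditions with no added stressor; test concentration not given here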
[7] = E. coli acrAB mutant growth effects, primary screen, E. coli filamentation inducers, strain DRC39, OD650, 24 h (AID 1178); conditions: higher = more signal, called active from +8 up or from −8 down;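 also: growth measured as culture turbidity by optical density at 650 nm; test concentration not given here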
[8] = E. coli acrAB mutant growth effects, primary screen, E. coli filamentation inducers, strain DRC39, OD650, 48 h (AID 1179);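 also: screen aims at cell division blockers that make cells filament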; conditions: E. coli DRC39 delta-acrAB growth, higher = more signal, called active from +8 up or from −8 down
[9] = RPMI8226 myeloma cell viability, profiling panel, resazurin fluorescence, basal, 24 h, PK04 Diversity Set (AID 1180); conditions: higher = more signal;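 also: RPMI8826 multiple myeloma cell line at 5000 cells per well; test concentration not given here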
[10] = molecular target: E3 ubiquitin-protein ligase XIAP (Homo sapiens) (UniProt P98170); assay: XIAP binders, primary screen, biophysical, small-molecule microarray, fluorescence 635 nm (AID 1181); conditions: small-molecule microarray binding, higher = more signal;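 also: score merges 667 nm emission and signal to noise over triplicate slides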
Sequence of E3 ubiquitin-protein ligase XIAP (Homo sapiens) (P98170 whole entry, looked up): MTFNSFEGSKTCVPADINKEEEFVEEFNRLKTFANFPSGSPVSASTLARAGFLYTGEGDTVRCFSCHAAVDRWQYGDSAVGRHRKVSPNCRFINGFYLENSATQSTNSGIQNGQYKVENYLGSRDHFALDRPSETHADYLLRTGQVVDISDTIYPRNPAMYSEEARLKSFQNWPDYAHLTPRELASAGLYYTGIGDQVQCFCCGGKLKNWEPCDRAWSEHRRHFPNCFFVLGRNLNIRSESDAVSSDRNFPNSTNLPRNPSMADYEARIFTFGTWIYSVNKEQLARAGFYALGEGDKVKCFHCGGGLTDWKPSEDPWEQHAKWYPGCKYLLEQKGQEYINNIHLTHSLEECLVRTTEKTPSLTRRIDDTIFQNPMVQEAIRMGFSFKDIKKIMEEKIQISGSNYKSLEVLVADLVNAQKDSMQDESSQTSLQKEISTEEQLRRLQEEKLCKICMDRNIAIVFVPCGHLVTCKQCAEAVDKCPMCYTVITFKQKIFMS

Row | Compound | z-score [1] | z-score [2] | z-score [3] | composite z-score [4] | z-score [5] | z-score [6] | z-score [7] | z-score [8] | z-score [9] | composite z-score [10]
1 | Cc1ccc(S[C@]2(C(=O)NCc3ccccc3)CC(=O)N(Cc3ccccc3Cl)[C@@H]2c2ccc(CO)cc2)cc1 | -1.46 | -0.288 (inactive) | 0.464 (inactive) | 0.429 (inactive) | 0.338 (inactive) | 0.884 (inactive) | -0.545 (inactive) | -0.756 (inactive) | 0.335 | 0.0623
2 | CCCCC=C[C@@H](NC(=O)C(C)(C)C)c1ccccc1 | -1.12 | 2.43 (inactive) | -2.58 (inactive) | 0.507 (inactive) | 0.563 (inactive) | 2.07 (inactive) | -0.275 (inactive) | -0.0819 (inactive) | -3.59 | -0.0095
3 | [N-]=[N+]=NCc1ccccc1[C@H]1OC(c2ccc(OCCCO)cc2)=N[C@@]1(CCS(=O)(=O)c1ccccc1)C(=O)O | 0.086 | -1.04 (inactive) | -0.389 (inactive) | -1.14 (inactive) | -0.0304 (inactive) | -0.81 (inactive) | -0.589 (inactive) | -0.336 (inactive) | 0.0678 | 0.273
4 | C=CCNC(=O)[C@@H]1[C@H]2C(=O)O[C@H](c3ccccc3)[C@H](c3ccccc3)N2[C@H](c2ccc(O)cc2)[C@@]12C(=O)Nc1ccc(C#CC3=CCCCC3)cc12 | -0.496 | 0.233 (inactive) | -3.25 (inactive) | -0.691 (inactive) | 1.66 (inactive) | 1.28 (inactive) | -0.33 (inactive) | 0.254 (inactive) | -6.25 | 0.28
5 | COC(=O)c1ccc(OC)c(/C=C\CC(OC(=O)c2ccncc2)c2ccccc2)c1 (stereo not given) | 0.887 | -2.06 (inactive) | 0.514 (inactive) | -6.33 (inactive) | 0.792 (inactive) | -2.69 (inactive) | 2.57 (inactive) | 1.49 (inactive) | 0.525 | 0.0774
6 | C[N+](C)(C)CCCC[C@@H]1NC(=O)[C@H]2C[C@@H](C(=O)NCCCCCN)[C@@H](c3ccc(O)cc3)N2C1=O | 0.372 | -0.589 (inactive) | 0.715 (inactive) | -1.86 (inactive) | -1.14 (inactive) | -0.683 (inactive) | 0.553 (inactive) | 0.751 (inactive) | 1.24 | 0.0017
7 | CCCCCCCCCCC(O)C1C=CC2C(=O)N(C)C(=O)C2N1Nc1ccccc1 (stereo not given) | -1.83 | 0.27 (inactive) | -1.49 (inactive) | -0.205 (inactive) | 1.58 (inactive) | 1.35 (inactive) | -0.483 (inactive) | -0.54 (inactive) | -1.33 | 0.192
8 | COCCCNC(=O)[C@@]1(Cc2ccccc2I)c2ccccc2C(=O)N(Cc2ccccc2OC)[C@H]1c1ccc(CO)cc1 | -0.831 | -0.366 (inactive) | -0.0499 (inactive) | 0.671 (inactive) | 0.18 (inactive) | 1.06 (inactive) | -0.033 (inactive) | -0.113 (inactive) | 0.317 | 0.0506
9 | O=C1N(Cc2ccccc2)c2ccccc2C[C@@]12N=C(c1ccc(OCCCO)cc1)O[C@H]2c1ccccc1 | -0.449 | -1.21 (inactive) | -2.11 (inactive) | 0.318 (inactive) | 2.26 (inactive) | 1.18 (inactive) | 0.0946 (inactive) | -0.928 (inactive) | -1.69 | 0.0918
10 | CC[C@@H](O[Si](C#C[Si](C(C)C)(C(C)C)C(C)C)(C(C)C)C(C)C)c1cn([C@H](C)c2ccccc2)nn1 | -0.0011 | 1.66 (inactive) | 0.248 (inactive) | 0.308 (inactive) | 0.596 (inactive) | 0.887 (inactive) | -0.263 (inactive) | 0.142 (inactive) | 0.328 | -0.209
11 | CN1C(=O)C2C=CC(C(O)c3ccc(I)cc3)N(N(c3ccccc3)c3ccccc3)C2C1=O (stereo not given) | -0.476 | 0.943 (inactive) | -0.788 (inactive) | 0.0495 (inactive) | 0.944 (inactive) | 0.67 (inactive) | -1.36 (inactive) | -0.105 (inactive) | -1.1 | 0.95
12 | C=CCNC(=O)[C@H]1[C@@H]2C(=O)O[C@@H](c3ccccc3)[C@@H](c3ccccc3)N2[C@@H](c2ccc(O)cc2)[C@]12C(=O)Nc1ccc(C#CCC(C(=O)OC)C(=O)OC)cc12 | -0.111 | 0.24 (inactive) | 0.0789 (inactive) | -7.4 (inactive) | 0.293 (inactive) | 0.249 (inactive) | -0.254 (inactive) | -0.0535 (inactive) | -3.01 | 0.256
13 | CN1C(=O)C2C=CC(C(O)c3ccc([N+](=O)[O-])cc3)N(Nc3ccccc3)C2C1=O (stereo not given) | -1.83 | -1.21 (inactive) | -1.03 (inactive) | 0.003 (inactive) | 1.1 (inactive) | 0.114 (inactive) | -0.987 (inactive) | -1.16 (inactive) | -1.44 | -0.0476
14 | COC(=O)[C@@]1(Cc2ccc(OC)cc2)[C@@H]2[C@@H](CC(=O)[C@H]2CC(=O)C(=O)N(C)C)CN1C(=O)c1ccccc1 | -0.54 | 1.05 (inactive) | -2.89 (inactive) | -0.284 (inactive) | 1.02 (inactive) | 0.415 (inactive) | 0.243 (inactive) | 0.358 (inactive) | -4.19 | 0.489
15 | COC(=O)[C@@]1(Cc2ccccc2)[C@H]2c3cc(C(=O)N(C)C)n(Cc4ccc(Cl)c(C(F)(F)F)c4)c3C[C@H]2CN1C(=O)c1ccccc1 | -1.83 | 2.32 (inactive) | -2.53 (inactive) | 0.46 (inactive) | 1.43 (inactive) | 1.37 (inactive) | -1.4 (inactive) | -0.744 (inactive) | -2.95 | 0.331
16 | O=C1OCC=C[C@H]2OC34C=CCN(Cn5nnc6ccccc65)C(=O)[C@H]3N(CCO)C(=O)[C@@H]4[C@@H]12 (stereo not given in full) | -0.779 | 0.818 (inactive) | -0.176 (inactive) | -0.642 (inactive) | -0.332 (inactive) | -0.581 (inactive) | 0.0034 (inactive) | -0.0669 (inactive) | -0.256 | -0.0749
17 | CS(=O)(=O)CCOC(=O)C1=CC(CCCO)=CC(C2CC2)N(Cc2sc3ccccc3c2Cl)C=C1C(=O)OCCS(C)(=O)=O (stereo not given) | -0.0631 | -6.21 (inactive) | -0.548 (inactive) | -0.559 (inactive) | 0.0478 (inactive) | 0.155 (inactive) | 0.564 (inactive) | 0.156 (inactive) | -0.541 | 0.431
18 | COc1cccc(C)c1NC(=O)O[C@H]1[C@H](OC(=O)Nc2ccccc2-c2ccccc2)[C@@H](OC(=O)Nc2ccccc2-c2ccccc2)[C@@H](OC)O[C@@H]1CO | -2.77 | 2.22 (inactive) | -3.21 (inactive) | 1.24 (inactive) | 1.23 (inactive) | 4.5 (inactive) | -0.349 (inactive) | -0.846 (inactive) | -2.61 | 0.268
19 | C[C@@]1([C@@H](NS(=O)(=O)c2cccc3cccnc23)c2ccc(-c3ccccc3)cc2)C[C@H]1C1CCCCC1 | -0.901 | 0.944 (inactive) | -2.58 (inactive) | -0.554 (inactive) | -0.0982 (inactive) | 0.368 (inactive) | -0.893 (inactive) | -0.882 (inactive) | -0.678 | 0.553
20 | CCCCC(=C=CC[C@H](O)c1ccccc1OCCO)CCO | -0.259 | -1.3 (inactive) | 0.189 (inactive) | -0.228 (inactive) | 0.755 (inactive) | 0.493 (inactive) | -0.295 (inactive) | -0.224 (inactive) | -0.0336 | -0.223
21 | CC(C)(C)OC(=O)CC[C@@]1(C(=O)N2CCOCC2)N=C(c2ccc(OCCCO)cc2)O[C@@H]1c1ccccc1CN=[N+]=[N-] | -0.538 | -0.295 (inactive) | -0.383 (inactive) | -0.405 (inactive) | 0.342 (inactive) | -0.423 (inactive) | -0.294 (inactive) | -0.0909 (inactive) | -0.365 | 0.0345
22 | CCOC(=O)C1=C[C@@H](C(C)(C)C)N(S(=O)(=O)c2ccc(C)cc2)[C@H]1c1ccc(OC)cc1 | -0.294 | 1.9 (inactive) | -0.0789 (inactive) | -0.0972 (inactive) | -0.473 (inactive) | 1.88 (inactive) | 0.33 (inactive) | -0.27 (inactive) | -1.23 | -0.149
23 | CCCNC(=O)[C@@]1(Sc2ccc(C)cc2)CC(=O)N(Cc2cc(C(F)(F)F)cc(C(F)(F)F)c2)[C@@H]1c1ccc(CO)cc1 | -0.258 | -0.265 (inactive) | 0.905 (inactive) | -0.756 (inactive) | 0.366 (inactive) | -0.977 (inactive) | 0.484 (inactive) | -0.0429 (inactive) | 0.18 | -0.127
24 | O=C1N(Cc2ccccc2)Cc2ccccc2C[C@@]12COC(c1ccc(OCCCO)cc1)=N2 | 0.775 | 0.842 (inactive) | -8.43 (active) | 0.719 (inactive) | -0.289 (inactive) | 4.69 (inactive) | 1.42 (inactive) | 0.0613 (inactive) | -2.81 | -0.124
25 | CCOC(=O)C[C@H]1[C@H](OC(=O)c2cc3ccccc3oc2=O)[C@@H](NC(=O)Cc2ccc(OC)cc2)c2cc(OCCCO)ccc2N1C(=O)Cc1ccc(OC)cc1 | 1.04 | -3.03 (inactive) | 1.26 (inactive) | -0.317 (inactive) | -0.234 (inactive) | -1.01 (inactive) | 1.76 (inactive) | 0.248 (inactive) | 0.918 | 0.177
26 | C=CCNC(=O)[C@@H]1[C@H]2C(=O)O[C@H](c3ccccc3)[C@H](c3ccccc3)N2[C@H](c2ccc(O)cc2)[C@@]12C(=O)N(C(=O)OCCOC)c1ccc(C#CCC(C(=O)OC)C(=O)OC)cc12 | 0.475 | -0.17 (inactive) | 0.716 (inactive) | -2.5 (inactive) | 0.089 (inactive) | 1.88 (inactive) | 1.09 (inactive) | 0.666 (inactive) | -1.73 | 0.0859

From PubChem BioAssay
